Measured values reported in PubChem BioAssay (EPA / NIEHS).
Active and inactive are the calls of the source. Rule for the calls: active = hit-call score of the fitted dose curve at least 0.9, where 1 is the maximum; inactive = score below 0.9.

Key:
Conditions in all cases: mRNA level, 48 h; actives raise or lower the signal
[1] = read-out: Ezrin (EZR), EZR (gene 7430); assay: LTEA_HepaRG_EZR: Life Technologies and Expression Analysis (LTEA) Assay for Ezrin (EZR) using HepaRG (AID 2283491)
Outline: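 Read-out is EZR transcript level by qRT-PCR, normalized to three housekeeping genes and fitted bidirectionally against the DMSO control. Human HepaRG cells received test chemicals for 48 h at eight half-log concentrations up to 100 uM in 0.5% DMSO.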

[2] = read-out: Cytochrome P450 3A7 (Homo sapiens) (UniProt P24462); assay: LTEA_HepaRG_CYP3A7: Life Technologies and Expression Analysis (LTEA) Assay for CYP3A7 using HepaRG (AID 2283492)
Outline: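 Differentiated HepaRG cells in serum-free induction medium exposed 48 h in duplicate to 8-point half-log series from 100 uM top in 0.5% DMSO. CYP3A7 mRNA by qRT-PCR, normalized to ACTB/GAPDH/POLR2A, bidirectional fit versus DMSO.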

CYP3A5 (gene 1577) = assay: LTEA_HepaRG_CYP3A5: Life Technologies and Expression Analysis (LTEA) Assay for CYP3A5 using HepaRG (AID 2283493)
Outline: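 HepaRG plated 48 h, switched to serum-free induction medium, chemicals added 48 h (max 100 uM, half-log, 0.5% DMSO). RNA isolated; CYP3A5 by TaqMan qRT-PCR. Gain/loss vs DMSO.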

[3] = read-out: Fatty Acid-Binding Protein 1 (FABP1), FABP1 (gene 2168); assay: LTEA_HepaRG_FABP1: Life Technologies and Expression Analysis (LTEA) Assay for Fatty Acid-Binding Protein 1 (FABP1) using HepaRG (AID 2283494)
Outline: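 Differentiated human HepaRG cells exposed 48 h in serum-free induction medium to eight half-log concentrations up to 100 uM (0.5% DMSO), duplicate. FABP1 mRNA by qRT-PCR, normalised to ACTB, GAPDH, POLR2A; bidirectional fitting against DMSO.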

[4] = read-out: Cytochrome P450 4A22 (Homo sapiens) (UniProt Q5TCH4); assay: LTEA_HepaRG_CYP4A22: Life Technologies and Expression Analysis (LTEA) Assay for Cytochrome P450 4A22 (CYP4A22) using HepaRG (AID 2283495)
Outline: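 Differentiated HepaRG cells in serum-free induction medium exposed 48 h in duplicate to eight half-log concentrations up to 100 uM in 0.5% DMSO. CYP4A22 mRNA quantified by TaqMan qRT-PCR, normalized to ACTB, GAPDH and POLR2A; bidirectional fit versus DMSO.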

[5] = read-out: Cytochrome P450 7A1 (Homo sapiens) (UniProt P22680); assay: LTEA_HepaRG_CYP7A1: Life Technologies and Expression Analysis (LTEA) Assay for Cytochrome P450 7A1 (CYP7A1) using HepaRG (AID 2283496)
Outline: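 HepaRG cells plated 48 h, then switched to serum-free induction medium and exposed in duplicate for 48 h to 8-point half-log series from 100 uM in 0.5% DMSO. CYP7A1 mRNA by qRT-PCR (TaqMan), normalized to ACTB/GAPDH/POLR2A; bidirectional fit versus DMSO.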

[6] = read-out: Glutathione S-Transferase (GSTA2), GSTA2 (gene 2939); assay: LTEA_HepaRG_GSTA2: Life Technologies and Expression Analysis (LTEA) Assay for Glutathione S-Transferase (GSTA2) using HepaRG (AID 2283497)
Outline: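 Differentiated human HepaRG cells were exposed in duplicate for 48 h in serum-free induction medium, 8 points from 100 uM top in half-log steps, 0.5% DMSO. GSTA2 mRNA was measured by TaqMan qRT-PCR, normalized to ACTB, GAPDH and POLR2A; bidirectional fit versus DMSO.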

[7] = read-out: Glutamate-cysteine ligase catalytic (GCLC), GCLC (gene 2729); assay: LTEA_HepaRG_GCLC: Life Technologies and Expression Analysis (LTEA) Assay for Glutamate-cysteine ligase catalytic (GCLC) using HepaRG (AID 2283498)
Outline: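 Differentiated HepaRG cells exposed 48 h in serum-free induction medium, eight-point half-log series topping at 100 uM in 0.5% DMSO, duplicates. GCLC mRNA by qRT-PCR normalized to ACTB, GAPDH and POLR2A, fitted bidirectionally versus DMSO.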

[8] = read-out: growth arrest and DNA damage 45 (GADD45G), GADD45G (gene 10912); assay: LTEA_HepaRG_GADD45G: Life Technologies and Expression Analysis (LTEA) Assay for growth arrest and DNA damage 45 (GADD45G) using HepaRG (AID 2283499)
Outline: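 Differentiated human HepaRG cells, 48 h post-plating, exposed 48 h in serum-free induction medium to 8 half-log concentrations (top 100 uM, 0.5% DMSO) in duplicate. GADD45G mRNA measured by Fluidigm TaqMan qRT-PCR, normalized to ACTB, GAPDH, POLR2A; bidirectional fit versus DMSO.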

[9] = read-out: Glutamate-cysteine ligase regulatory (GCLM), GCLM (gene 2730); assay: LTEA_HepaRG_GCLM: Life Technologies and Expression Analysis (LTEA) Assay for Glutamate-cysteine ligase regulatory (GCLM) using HepaRG (AID 2283500)
Outline: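 Cells were plated, cultured 48 h, switched to serum-free induction medium, then dosed in duplicate for 48 h at eight half-log concentrations up to 100 uM. RNA was then profiled by qRT-PCR; gain or loss versus DMSO was fitted.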

[10] = read-out: Glutathione S-transferase M3 (GSTM3), GSTM3 (gene 2947); assay: LTEA_HepaRG_GSTM3: Life Technologies and Expression Analysis (LTEA) Assay for Glutathione S-transferase M3 (GSTM3) using HepaRG (AID 2283501)
Outline: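 Differentiated human HepaRG cells were exposed in duplicate for 48 h in serum-free induction medium, 8 points from 100 uM top in half-log steps, 0.5% DMSO. GSTM3 mRNA was measured by TaqMan qRT-PCR, normalized to ACTB, GAPDH and POLR2A; bidirectional fit versus DMSO.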

[11] = read-out: Hypoxia-inducible factor 1-alpha (Homo sapiens) (UniProt Q16665); assay: LTEA_HepaRG_HIF1A: Life Technologies and Expression Analysis (LTEA) Assay for Hypoxia-inducible factor 1 (HIF1A) Trancription factor using HepaRG (AID 2283503)
Outline: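 Differentiated HepaRG cells in serum-free induction medium exposed 48 h, in duplicate, to 8-point half-log series from 100 uM in 0.5% DMSO. HIF1A mRNA measured by TaqMan qRT-PCR, normalized to ACTB/GAPDH/POLR2A, fitted bidirectionally versus DMSO.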

[12] = read-out: 3-Hydroxy-3-Methylglutaryl-CoA Synthase 2 (HMGCS2), HMGCS2 (gene 3158); assay: LTEA_HepaRG_HMGCS2: Life Technologies and Expression Analysis (LTEA) Assay for 3-Hydroxy-3-Methylglutaryl-CoA Synthase 2 (HMGCS2) using HepaRG (AID 2283504)
Outline: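 Human HepaRG cells in serum-free induction medium were exposed in duplicate for 48 h to 8-point half-log series from 100 uM top in 0.5% DMSO. HMGCS2 mRNA measured by TaqMan qRT-PCR, normalised to ACTB, GAPDH, POLR2A; bidirectional fit versus DMSO.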

HGF (gene 3082) = assay: LTEA_HepaRG_HGF: Life Technologies and Expression Analysis (LTEA) Assay for Hepatocyte Growth Facto (HGF) using HepaRG (AID 2283505)
Outline: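 Differentiated HepaRG cells in serum-free induction medium exposed 48 h in duplicate, 8 half-log concentrations from 100 uM in 0.5% DMSO. HGF mRNA by qRT-PCR, normalised to ACTB, GAPDH, POLR2A; bidirectional fitting.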

[13] = read-out: Insulin Like Growth Factor 1 (IGF1), IGF1 (gene 3479); assay: LTEA_HepaRG_IGF1: Life Technologies and Expression Analysis (LTEA) Assay for Insulin Like Growth Factor 1 (IGF1) using HepaRG (AID 2283506)
Outline: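 HepaRG, plated 48 h, then switched to serum-free induction media; test chemical 8-pt half-log from 100 uM (0.5% DMSO), duplicate, 48 h. Lysis in RLT, TaqMan qRT-PCR, norm. ACTB/GAPDH/POLR2A. Bidirectional fit vs DMSO.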

[14] = read-out: Intercellular Adhesion Molecule 1 (ICAM1), ICAM1 (gene 3383); assay: LTEA_HepaRG_ICAM1: Life Technologies and Expression Analysis (LTEA) Assay for Intercellular Adhesion Molecule 1 (ICAM1) using HepaRG (AID 2283507)
Outline: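 Differentiated human HepaRG cells in serum-free induction medium exposed 48 h in duplicate to 8 half-log concentrations (top 100 uM, 0.5% DMSO). ICAM1 mRNA quantified by TaqMan qRT-PCR, normalized to ACTB, GAPDH and POLR2A; bidirectional fitting versus DMSO.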

[15] = read-out: Insulin-like growth factor-binding protein 1 (IGFBP1), IGFBP1 (gene 3484); assay: LTEA_HepaRG_IGFBP1: Life Technologies and Expression Analysis (LTEA) Assay for Insulin-like growth factor-binding protein 1 (IGFBP1) using HepaRG (AID 2283508)
Outline: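 HepaRG cells, plated 48 h then switched to serum-free induction medium, exposed in duplicate for 48 h to 8-point half-log series from 100 uM in 0.5% DMSO. mRNA measured by qRT-PCR, normalized to ACTB/GAPDH/POLR2A; bidirectional fit versus DMSO.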

[16] = read-out: Interleukin 6 Receptor (IL6R), IL6R (gene 3570); assay: LTEA_HepaRG_IL6R: Life Technologies and Expression Analysis (LTEA) Assay for Interleukin 6 Receptor (IL6R) using HepaRG (AID 2283510)
Outline: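 Readout is IL6R transcript level by TaqMan qRT-PCR, normalized to three housekeeping genes and fitted bidirectionally against 0.5% DMSO controls. Human HepaRG cells received chemicals for 48 h in serum-free induction medium, highest concentration 100 uM.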

[17] = read-out: Heat shock 70 kDa protein 1 (HSPA1A), gene 3303; assay: LTEA_HepaRG_HSPA1A: Life Technologies and Expression Analysis (LTEA) Assay for Heat shock 70 kDa protein 1 (HSPA1A) using HepaRG (AID 2283502)
Outline: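 Readout is HSPA1A transcript level by microfluidic qRT-PCR, normalized to three housekeeping genes and analysed for gain or loss of signal relative to 0.5% DMSO. Human HepaRG cultures received test chemicals for 48 h at up to 100 uM.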

[18] = read-out: Interleukin 6 (IL6), IL6 (gene 3569); assay: LTEA_HepaRG_IL6: Life Technologies and Expression Analysis (LTEA) Assay for Interleukin 6 (IL6) using HepaRG (AID 2283509)
Outline: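 HepaRG cells exposed in duplicate for 48 h to eight half-log concentrations, top 100 uM, in 0.5% DMSO serum-free induction medium. mRNA measured by qRT-PCR, normalized to ACTB, GAPDH and POLR2A. Bidirectional fit versus DMSO.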

Measured: AC50

Sequence of Cytochrome P450 3A7 (Homo sapiens) (P24462 whole entry, looked up): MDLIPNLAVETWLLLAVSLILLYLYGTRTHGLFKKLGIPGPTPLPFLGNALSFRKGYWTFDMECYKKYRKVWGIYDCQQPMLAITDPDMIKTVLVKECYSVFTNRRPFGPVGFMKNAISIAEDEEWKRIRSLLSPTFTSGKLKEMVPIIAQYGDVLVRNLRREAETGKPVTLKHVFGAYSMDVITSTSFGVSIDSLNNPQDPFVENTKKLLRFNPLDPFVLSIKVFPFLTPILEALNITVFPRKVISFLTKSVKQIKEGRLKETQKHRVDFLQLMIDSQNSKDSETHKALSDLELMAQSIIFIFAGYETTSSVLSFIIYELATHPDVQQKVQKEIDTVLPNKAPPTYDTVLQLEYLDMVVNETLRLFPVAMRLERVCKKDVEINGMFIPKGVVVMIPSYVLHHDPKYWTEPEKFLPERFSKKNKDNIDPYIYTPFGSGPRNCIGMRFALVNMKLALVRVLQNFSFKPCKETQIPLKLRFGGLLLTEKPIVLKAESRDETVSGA
Sequence of Hypoxia-inducible factor 1-alpha (Homo sapiens) (Q16665 whole entry, looked up): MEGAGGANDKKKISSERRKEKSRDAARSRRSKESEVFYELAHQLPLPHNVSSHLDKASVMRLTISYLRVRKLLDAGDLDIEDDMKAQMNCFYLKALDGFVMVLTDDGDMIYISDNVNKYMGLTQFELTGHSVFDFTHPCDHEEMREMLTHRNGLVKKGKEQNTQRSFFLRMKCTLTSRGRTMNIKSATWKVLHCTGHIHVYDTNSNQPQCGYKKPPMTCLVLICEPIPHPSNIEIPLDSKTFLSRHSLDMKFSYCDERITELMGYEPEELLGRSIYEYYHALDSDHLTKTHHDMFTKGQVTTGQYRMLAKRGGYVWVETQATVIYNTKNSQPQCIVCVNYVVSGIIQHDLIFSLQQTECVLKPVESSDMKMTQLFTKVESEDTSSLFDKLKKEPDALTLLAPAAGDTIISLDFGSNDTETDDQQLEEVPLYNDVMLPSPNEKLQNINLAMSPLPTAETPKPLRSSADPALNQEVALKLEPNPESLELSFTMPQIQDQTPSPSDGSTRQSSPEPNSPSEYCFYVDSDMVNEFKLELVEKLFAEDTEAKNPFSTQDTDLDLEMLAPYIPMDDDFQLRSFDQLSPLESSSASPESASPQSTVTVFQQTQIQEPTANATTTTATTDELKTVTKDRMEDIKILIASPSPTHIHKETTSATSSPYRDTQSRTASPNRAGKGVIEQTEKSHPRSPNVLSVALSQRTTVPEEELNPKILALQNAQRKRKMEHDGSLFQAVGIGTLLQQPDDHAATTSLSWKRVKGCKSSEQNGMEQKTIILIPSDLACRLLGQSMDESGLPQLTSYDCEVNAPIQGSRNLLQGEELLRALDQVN

CN(C)c1ccc(Cc2ccc(N(C)C)cc2)cc1
inactive: [1] | CYP3A5 (gene 1577) | [3] | [5] | [6] | [7] | [9] | [10] | [11] | HGF (gene 3082) | [14] | [15] | [16]
active: [2] 11.6 µM | [4] 50 µM | [8] 50 µM | [12] 88.4 µM | [13] 79.2 µM

CC/C(=C\C(=N/O)C(N)=O)C(C)[N+](=O)[O-] (stereo unspecified)
inactive: [1] | [2] | CYP3A5 (gene 1577) | [3] | [4] | [5] | [6] | [7] | [8] | [9] | [10] | [17] | [11] | [12] | HGF (gene 3082) | [13] | [14] | [15] | [18] | [16]

CC(C)(O)c1coc(S(=O)(=O)NC(=O)Nc2c3c(cc4c2CCC4)CCC3)c1
inactive: [1] | CYP3A5 (gene 1577) | [3] | [4] | [6] | [7] | [8] | [10] | [11] | [12] | HGF (gene 3082) | [13] | [14] | [15] | [18] | [16]
active: [2] 10.5 µM | [5] 18.3 µM
